From the supplement of paper PMC6555819 come the findings set out here.

Holding throughout (test): PBM binding z-score (relative to random genomic background probes); higher = stronger binding; sequences stand for … in GC…GCGATTGACAGCGTAGAATGAAGG
Assay [1] concerns FXR:RXRa (NR concentration 270 nM, RXRa partner concentration 90 nM). In short, it runs like this: (§1)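 Random background probes are the reference for binding z-scores. These scores derive from regression-normalized fluorescence on custom Agilent 4×180K protein-binding microarrays incubated 1 h with ligand-free nuclear receptor dimers. Binding was detected with antibodies against each partner (one per run).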

In assay [2] the test system is LXRa:RXRa (NR concentration 270 nM, RXRa partner concentration 90 nM). The method in brief:
as §1

For assay [3], the system named is LXRa homodimer (NR concentration 270 nM). In short, it runs like this: as §1
The test system of assay [4] is LXRb:RXRa (NR concentration 270 nM, RXRa partner concentration 90 nM). In short, it runs like this: as §1
In assay [5] the test system is LXRb homodimer (NR concentration 270 nM). In short, it runs like this: as §1
Assay [6] has as its system PPARa:RXRa (NR concentration 270 nM, RXRa partner concentration 90 nM). In short, it runs like this:
as §1

For assay [7], the system named is PPARg:RXRa (NR concentration 180 nM, RXRa partner concentration 90 nM). The method in brief: as §1
Assay [8] has as its system PPARg:RXRa 270nM:90nM, anti-RXR (NR concentration 270 nM, RXRa partner concentration 90 nM). The method in brief:
as §1

The subject of assay [9] is PPARg:RXRa 30nM:10nM, anti-RXR (NR concentration 30 nM, RXRa partner concentration 10 nM). In short, it runs like this: as §1
For assay [10], the system named is PPARg:RXRa 90nM:30nM, anti-RXR (NR concentration 90 nM, RXRa partner concentration 30 nM). The method in brief: as §1
For assay [11], the system named is PPARg:RXRa DBDmut IVT, anti-RXR (DBD mutation: RXRa K156A/R161A, NR concentration 270 nM, RXRa partner concentration 90 nM). In short, it runs like this: as §1
In assay [12] the test system is PPARg:RXRa IVT, anti-PPARg (NR concentration 270 nM, RXRa partner concentration 90 nM). In short, it runs like this: as §1
Assay [13] has as its system PPARg DBDmut:RXRa IVT, anti-PPARg (DBD mutation: PPARg1 K132A/R137A, NR concentration 270 nM, RXRa partner concentration 90 nM). In short, it runs like this: as §1
Assay [14] has as its system PPARg DBDmut IVT, anti-PPARg (DBD mutation: PPARg1 K132A/R137A, NR concentration 270 nM). The method in brief:
as §1

The subject of assay [15] is PPARg homodimer (NR concentration 180 nM). In short, it runs like this: as §1
Assay [16] relates to PXR:RXRa (NR concentration 270 nM, RXRa partner concentration 90 nM). In short, it runs like this: as §1
For assay [17], the system named is PXR homodimer (NR concentration 270 nM). In short, it runs like this:
as §1

In assay [18] the test system is RARa:RXR (NR concentration 270 nM, RXRa partner concentration 90 nM). In short, it runs like this: as §1
Assay [19] relates to RARa homodimer (NR concentration 270 nM). The method in brief: as §1
The subject of assay [20] is RARb:RXRa (NR concentration 270 nM, RXRa partner concentration 90 nM). In short, it runs like this:
as §1

ACAGACAGGTGATGAAGGTAACTCTGGCTATCAT: the PBM binding z-score is -0.247 in assay [1]; -0.358 in [2]; -0.109 in assay [3]; -0.536 in assay [4]; -0.538 in assay [5]; -0.229 in assay [6]. Also, the PBM binding z-score in [7] is 0.485; in [8], -0.185; in assay [9], 0.143; in [10], 0.132; in [11], 0.0322; in [12], 0.477. For the same sequence, the PBM binding z-score in assay [13] is 0.353; in assay [14], 0.0262; in assay [15] it was 0.0574; in assay [16] it was -0.19; in assay [17] it was -0.412; in assay [18] it was 0.0777. The values for the PBM binding z-score in assay [19] and in assay [20] were -0.252 and 0.114, respectively.
With CCAGACAGGTTAGAAGGTAACTCAGCCTCGATTA, the PBM binding z-score in [1] worked out at 0.224; in assay [2] it was 0.466; in assay [3] it was 0.473; in [4], 0.483; in [5], 0.172; in assay [6] it was 0.816. Also, the PBM binding z-score was 0.402 in [7]; 0.288 in assay [8]; -0.236 in [9]; 0.116 in [10]; 0.311 in assay [11]; 0.0619 in [12]. In addition, the PBM binding z-score in [13] was -0.119; in [14], -0.234; in assay [15], 1.19; in assay [16] it was 0.328; in assay [17] it was 0.257; in assay [18] it was 0.828. For the same sequence, the PBM binding z-score in [19] amounted to 0.903; in [20], 0.829.
Turning to TCTGCTCGGTCAACGATGGTCAGCTAATCTGCTA, the PBM binding z-score was 0.568 in [1]; 0.372 in [2]; -0.251 in assay [3]; -0.449 in [4]; -0.425 in assay [5]; 0.275 in assay [6]. Also, the PBM binding z-score in assay [7] is -0.279; in assay [8] it was 0.898; in assay [9], 1.25; in assay [10], 1.09; in [11] it was 1.1; in assay [12], 1.1. The PBM binding z-score in [13] is -0.37; in [14], -0.828; in assay [15], -0.45; in assay [16] it was -0.246; in assay [17], -1.09; in assay [18], -0.0627. The results for the PBM binding z-score in assay [19] and in assay [20] were -0.906 and 2.59, respectively.
Turning to CAAACTAGGTCAAGAGGTCAAAATCCGCTTCCCG, the PBM binding z-score amounted to 6.73 in [1]; 6.04 in [2]; 5.14 in assay [3]; 5.6 in [4]; 1.75 in assay [5]; 6.65 in [6]. Also, the PBM binding z-score in assay [7] was 9.69; in [8] it was 8.11; in assay [9] it was 7.03; in assay [10], 8.2; in assay [11] it was 7.82; in assay [12], 8.13. Moreover, the PBM binding z-score in [13] amounted to 1.85; in assay [14], 1.15; in [15], 4.78; in [16], 5.89; in [17], 1.57; in assay [18] it was 7.65. Moreover, the PBM binding z-score in [19] stood at 1.73; in assay [20], 5.35.
With TCGAGTAGGTTACCAATGGGGCATGCAGCTTTCT, the PBM binding z-score in assay [1] is -0.0297; in [2], 0.818; in assay [3], -0.705; in assay [4] it was 0.567; in assay [5], -0.608; in assay [6] it was 1.07. In addition, the PBM binding z-score in assay [7] was determined as 0.261; in [8], 1.08; in assay [9] it was 0.922; in assay [10] it was 1.1; in assay [11], 2.81; in assay [12], 2.63. Also, the PBM binding z-score was -0.851 in assay [13]; -0.804 in assay [14]; 0.0945 in assay [15]; 0.0825 in assay [16]; -0.874 in assay [17]; 0.433 in assay [18]. Moreover, the PBM binding z-score in assay [19] was -0.816; in assay [20] it was 0.932.
Turning to CTACCAAGGTGAACAAAGTCGTTGATTACTATTC, the PBM binding z-score in assay [1] was 0.425; in assay [2], 0.395; in assay [3] it was -0.0192; in [4], 0.749; in assay [5] it was -0.488; in assay [6] it was 1.01. Moreover, the PBM binding z-score in assay [7] was 0.314; in assay [8], 0.548; in assay [9] it was 0.192; in assay [10], 0.308; in [11] it was 2.31; in assay [12] it was 2.45. The PBM binding z-score was 0.74 in [13]; 0.992 in [14]; 0.58 in assay [15]; 0.262 in assay [16]; 0.0608 in assay [17]; 0.544 in assay [18]. For the same sequence, the results for the PBM binding z-score in assay [19] and in assay [20] were 0.222 and 1.42, respectively.
